“And” between values parts separate entries of the source, which are not always exact repeats. Equal values may be shown once. Results filed as inconclusive are left out. Where a call stands in place of a potency, no number is given. Some compounds were tested as several samples or in several runs, with calls that do not always agree. The source made the active and inactive calls. Unless noted, calls come from the whole dose curve; as a rule, active = well fitted curve in the direction sought with a large enough effect in the repeat runs; inconclusive = weak or mixed curves; inactive = no such curve, though single readings can be large; an effect the other way counts as inactive or inconclusive.
Tests used:
[1] = qHTS assay for small molecules that induce genotoxicity in human embryonic kidney cells expressing luciferase-tagged ATAD5 (AID 651632); note: nearly all actives have a fitted effect of over 15% in size; note: potency is the fitted concentration of half-maximal effect
Summary of the method: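 Concentration-response screen for ATAD5 upregulation in HEK293T luciferase reporter cells; 16 hr treatment at 37C, then luminescence after 30 min with Amplite at room temperature.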

[2] = qHTS assay for small molecule agonists of the p53 signaling pathway - cell viability (AID 651633; calls by dose curve; note: nearly all actives have a fitted effect of over 30% in size; note: potency is the fitted concentration of half-maximal effect)
Summary of the method: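 p53RE-bla cells were treated with compound for 16 hours at 37 C. Cytotoxicity was then measured as CellTiter-Glo luminescence after 30 min at room temperature.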

[3] = qHTS assay for small molecules that induce genotoxicity in human embryonic kidney cells expressing luciferase-tagged ATAD5 - cell viability (AID 651634; calls by dose curve; note: nearly all actives have a fitted effect of over 25% in size; note: potency is the fitted concentration of half-maximal effect)
Summary of the method: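 15.5 hr compound or vehicle exposure of HEK293T cells expressing luciferase-tagged ATAD5 at 37C; live-cell protease activity is read by fluorescence after 30 min of CellTiter-Fluor.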

[4] = qHTS assay for small molecule disruptors of the mitochondrial membrane potential - cell viability (AID 720634; calls by dose curve; note: nearly all actives have a fitted effect of over 20% in size; note: potency is the fitted concentration of half-maximal effect)
Summary of the method: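 In this qHTS format, HepG2 cells plated overnight were pinned with compound, incubated 1 hr, and assayed for ATP luminescence with CellTiter-Glo after m-MPI dye addition.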

[5] = qHTS assay for small molecule disruptors of the mitochondrial membrane potential (AID 720635); note: potency is the fitted concentration of half-maximal effect
Summary of the method: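 HepG2 cells exposed to compound 1 hr at 37C, then Mito-MPS dye 30 min. Ratio read of aggregate (540/590 nm) versus monomer (490/535 nm) fluorescence.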

[6] = qHTS assay to test for compound auto fluorescence at 590 nm (red) in HepG2 cells (AID 720674)
Summary of the method: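 HepG2 cells, 2,000 per well in MEM with 10% FBS, attached overnight at 37 C, then got 23 nL compound or DMSO. After 1 hr at 37 C, 5% CO2, red fluorescence was read at 540/590 nm against Rose Bengal sodium as reference.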

[7] = qHTS assay to test for compound auto fluorescence at 535 nm (green) in HepG2 cells (AID 720675); note: potency is the fitted concentration of half-maximal effect
[8] = qHTS assay to test for compound auto fluorescence at 460 nm (blue) in HEK293 cells (AID 720678)
Summary of the method: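 Auto fluorescence in the blue band was quantified as triamterene equivalency. HEK293 cells were seeded at 2,000/well, dosed after a 4-5 hr attachment, and kept overnight at 37C before the 405/460 nm reading.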

[9] = qHTS assay to test for compound auto fluorescence at 590 nm (red) in HEK293 cells (AID 720679)
Summary of the method: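 Autofluorescence equivalency to Rose Bengal sodium, 540/590nm, in HEK293 cells exposed overnight to 23 nL compound per well.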

[10] = qHTS assay for small molecule agonists of the p53 signaling pathway (AID 651631; calls by dose curve; note: potency is the fitted concentration of half-maximal effect; nearly all actives have a fitted effect of over 15% in size)
Summary of the method: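 Agonist mode screen using a stably integrated beta-lactamase gene under p53 response elements in HCT-116 cells. Compound exposure lasts 16 h at 37 °C; fluorescence intensity is measured following 2 h FRET substrate loading.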

Compound	Potency [1]	Potency [2]	Potency [3]	Potency [4]	Potency [5]	outcome [6]	Potency [7]	Potency [8]	outcome [9]	Potency [10]	fluorescence, relative to Rose Bengal [6]	fluorescence, % of fluorescein control [7]	fluorescence, % of triamterene [8]	fluorescence, % of fluorescent control [9]
CCCCCCCCCCCCCC[P+](CCCC)(CCCC)CCCC	inactive	24.2 µM (active) and 15.4 µM (active)	30.5 µM (active) and 27.3 µM (active)	34.2 µM (active) and 24.3 µM (active)	542 nM (active) and 486 nM (active)	inactive	inactive	inactive	inactive					
CC[C@]1(O)C[C@@H]2CN(CCc3c([nH]c4ccccc34)[C@@](C(=O)OC)(c3cc4c(cc3OC)N(C)[C@H]3[C@@](O)(C(=O)OC)[C@H](OC(C)=O)[C@]5(CC)C=CCN6CC[C@]43[C@@H]65)C2)C1	1.19 µM (active) and 266 nM (active)		133 nM (active) and 168 nM (active)	inactive	1.88 µM (active) and 944 nM (active)	inactive	inactive	inactive	inactive	0.0422 µM (active)				
NNCCc1ccccc1	inactive		inactive	inactive	inactive	inactive	inactive	inactive	inactive					
c1ccc2c(c1)CCCC2C1=NCCN1 (stereo not drawn)	inactive	inactive	inactive	inactive		inactive	inactive	inactive	inactive					
CCC(C)(C)C(=O)O[C@H]1C[C@@H](C)C=C2C=C[C@H](C)[C@H](CC[C@@H]3C[C@@H](O)CC(=O)O3)[C@H]21	inactive	inactive and 61.1 µM (active)	inactive			inactive	inactive	inactive	inactive					
COc1ccc(CCN(C)CCCC(C#N)(c2ccc(OC)c(OC)c2)C(C)C)cc1OC (stereo not drawn)	inactive	inactive	inactive			inactive	inactive	inactive	inactive					
Nc1nc(=S)c2[nH]cnc2[nH]1	inactive			inactive	inactive	inactive	inactive	inactive	inactive					
Cc1cc(OCCOCC[N+](C)(C)Cc2ccccc2)ccc1C(C)(C)CC(C)(C)C	inactive		9.63 µM (active)	12.1 µM (active)	16.8 µM (active) and 3.05 µM (active)	inactive	inactive	inactive	inactive					
CCCCCCCCCCCCCCCCCl	inactive	inactive	inactive	inactive							-0.733% [at 18.6 µM] (inactive)	-0.021% [at 18.6 µM] (inactive)	0.0135% [at 18.6 µM] (inactive)	0.199% [at 18.6 µM] (inactive)
COc1ccc(COC(C)=O)cc1	inactive	inactive	inactive	inactive	inactive	inactive	inactive	inactive	inactive					
CC(C)CCOCc1ccccc1	inactive	inactive	inactive	inactive		inactive	inactive	inactive	inactive					
O=C1Nc2ccccc2C1(c1ccc(O)cc1)c1ccc(O)cc1	inactive		inactive	inactive	13.7 µM (active)	inactive	inactive	inactive	inactive					
O=C1OC2(c3ccc(O)cc3Oc3cc(O)ccc32)c2ccccc21	inactive			inactive	84.1 nM (active) and 61.1 nM (active)	inactive	3.16 µM (active) and 2.51 µM (active) and 3.98 µM (active)	inactive	inactive					
O=C1CC2(CCCC2)CC(=O)N1CCCCN1CCN(c2ncccn2)CC1	inactive		inactive	inactive	inactive and 30.6 µM (active)	inactive	inactive	inactive	inactive					
O=C(Nc1ccccc1SSc1ccccc1NC(=O)c1ccccc1)c1ccccc1	inactive	inactive			7.74 µM (active) and 15.4 µM (active)	inactive	inactive	inactive	inactive					
CC(COc1ccccc1)N(CCCl)Cc1ccccc1 (stereo not drawn)			inactive	inactive	inactive and 43.7 µM (active) and 43.3 µM (active)	inactive	inactive	inactive	inactive					
COc1ccc(CCN2CCC(Nc3nc4ccccc4n3Cc3ccc(F)cc3)CC2)cc1		26.6 µM (active) and 11.1 µM (active)	26.6 µM (active) and 44.2 µM (active)	49.6 µM (active)		inactive	inactive	inactive	inactive					
CC(C)CCCCCCc1ccc(O)cc1	inactive	62.2 µM (active)		6.22 µM (active) and 61.1 µM (active)	5.31 µM (active) and 1.56 µM (active) and 5.45 µM (active)	inactive	inactive	inactive	inactive					
O=C(O)c1cccc(C(=O)O)c1		inactive		inactive	inactive	inactive	inactive	inactive	inactive					
Nc1ccc(O)cc1		26.6 µM (active) and 30.6 µM (active) and 31.8 µM (active)		31.8 µM (active)	841 nM (active) and 3.06 µM (active) and 897 nM (active)	inactive	inactive	inactive	inactive					

Compound	Potency [1]	Potency [2]	Potency [3]	Potency [4]	Potency [5]	outcome [6]	Potency [7]	Potency [8]	outcome [9]	Potency [10]	fluorescence, relative to Rose Bengal [6]	fluorescence, % of fluorescein control [7]	fluorescence, % of triamterene [8]	fluorescence, % of fluorescent control [9]
CCCCCCCCCCCC[N+](C)(C)C	inactive		inactive	inactive	61.1 µM (active)	inactive	inactive	inactive	inactive					
CCN(CC)CCOc1ccc(/C(=C(\Cl)c2ccccc2)c2ccccc2)cc1		29.8 µM (active) and 49.6 µM (active)	inactive	inactive		inactive	inactive	inactive	inactive					
O=C(O[C@@H]1Cc2c(O)cc(O)cc2O[C@@H]1c1cc(O)c(O)c(O)c1)c1cc(O)c(O)c(O)c1	inactive	inactive		inactive	27.4 µM (active)	inactive	inactive	inactive	inactive					
c1ccc2cc3c(ccc4ccccc43)cc2c1	68.8 µM (active)	inactive	inactive			inactive	inactive	inactive	inactive					
c1ccc2c(c1)-c1cccc3c1c-2cc1ccccc13	inactive		inactive	17.2 µM (active)	13.4 µM (active) and 13.7 µM (active)	inactive	inactive	inactive	inactive					
CCN(CC)C(=S)SSC(=S)N(CC)CC	11.9 µM (active) and 61.1 µM (active) and 13.7 µM (active)			inactive	7.7 µM (active) and 7.02 µM (active)	inactive	inactive	inactive	inactive					
Cc1ccc(S(=O)(=O)Oc2ccc(N=Nc3ccc(-c4ccc(N=Nc5c(O)ccc6cc(S(=O)(=O)O)cc(S(=O)(=O)O)c56)c(C)c4)cc3C)cc2)cc1		inactive	54.7 µM (active) and 20 µM (active)	inactive		inactive	inactive	inactive	inactive					
CCCCN(CCO)CCCC	inactive	inactive	inactive	inactive		inactive	inactive	inactive	inactive					
NC12CC3CC(CC(C3)C1)C2	inactive	inactive	inactive	inactive		inactive	inactive	inactive	inactive					
CC(=O)O[C@]1(C(C)=O)CC[C@H]2[C@@H]3C[C@H](C)C4=CC(=O)CC[C@]4(C)[C@H]3CC[C@@]21C	inactive	inactive	inactive	inactive		inactive	inactive	inactive	inactive					
Cc1ccc(-c2cc(C(F)(F)F)nn2-c2ccc(S(N)(=O)=O)cc2)cc1	inactive	54.3 µM (active)		11.9 µM (active) and 12.1 µM (active) and 30.6 µM (active)	11.9 µM (active) and 7.66 µM (active) and 21.7 µM (active)	inactive	inactive	inactive	inactive					
Clc1ccc2c(c1)C(N1CCNCC1)=Nc1ccccc1O2	inactive	inactive	inactive	inactive		inactive	inactive	inactive	inactive					
Oc1ccc(Cl)cc1Cc1cc(Cl)ccc1O	inactive	18.8 µM (active) and 55.5 µM (active) and 43.3 µM (active)	inactive	6.68 µM (active) and 221 nM (active)	1.88 µM (active) and 1.24 µM (active) and 1.22 µM (active)	inactive	inactive	inactive	inactive					
O=C1NCC2(CCN(CCc3ccccc3)CC2)O1	inactive	inactive	inactive	inactive		inactive	inactive	inactive	inactive					
COC(=O)/C=C/c1ccccc1	inactive	inactive	inactive	inactive		inactive	inactive	inactive	inactive					
CCc1cc(C(C)(C)C)c(O)c(C(C)(C)C)c1	inactive	15.5 µM (active) and inactive		inactive	15.5 µM (active) and 30.6 µM (active)	inactive	inactive	inactive	inactive					
O=C(Oc1ccccc1)c1ccccc1O	inactive		inactive	inactive	inactive and 54.5 µM (active)	inactive	inactive	inactive	inactive					
CN(C)c1ccc(C(=C2C=CC(=[N+](C)C)C=C2)c2ccccc2)cc1	inactive	23.7 µM (active) and 273 nM (active)		inactive and 17.2 µM (active)	29.8 µM (active) and 77 nM (active)	inactive	inactive	inactive	inactive					
CC(C)(C)c1ccc(O)c(C(C)(C)C)c1	inactive	60.9 µM (active) and 48.6 µM (active)		24.2 µM (active)	2.72 µM (active) and 3.06 µM (active)	inactive	inactive	inactive	inactive					

— PubChem BioAssay (Tox21)
